The text below walks through data of ChEMBL document CHEMBL5308504, “Tm Shift (DSF) assay results for EUbOPEN Chemogenomics Library” (2023).

The target of the assay is Bromodomain-containing protein 4 (Homo sapiens) (UniProt O60885). As to conditions: Compound concentration 20.0 uM, Protein concentration 2.0 uM, Result type QC Liability.
As for `C[C@@H]1CC[C@@]2(OC1)O[C@H]1[C@@H](O)[C@H]3[C@@H]4CC[C@H]5C[C@@H](O[C@@H]6O[C@H](CO)[C@H](O[C@@H]7O[C@H](CO)C(O)[C@H](O[C@@H]8OC[C@@H](O)[C@H](O)[C@H]8O)[C@H]7O[C@@H]7O[C@H](CO)[C@H](O)[C@H](O[C@@H]8O[C@H](CO)[C@@H](O)[C@H](O)[C@H]8O)[C@H]7O)[C@H](O)[C@H]6O)[C@H](O)C[C@]5(C)[C@H]4CC[C@]3(C)[C@H]1[C@@H]2C` (stereo partly specified), the thermal shift (ΔTm) is -1.87 °C. Then `CCN(CC)CCO[C@H]1CC[C@@]2(C)C(=CC[C@@H]3[C@@H]2CC[C@]2(C)C(=O)CC[C@@H]32)C1`, with -1.53 °C. Then `CO[C@H](C)CN1CC[C@]2(C)c3cccc(O)c3C[C@H]1C2(C)C`, with -1.2 °C. With `CCN1C(=O)C(c2cccc(C(=O)O)c2)C(=O)N(c2ccccc2)c2cc(C(F)(F)F)ccc21` (stereo unspecified), the shift in melting temperature (ΔTm) was -0.84 °C. Take `O=C1CCC(N2Cc3cc(CNC(=O)C(F)(F)c4ccc(Cl)cc4)ccc3C2=O)C(=O)N1` (stereo unspecified): the ΔTm was -1.23 °C. For `CNc1nc(-c2cc(C(=O)N3CCN(Cc4ccc(Cl)cc4)CC3)c(Cl)cn2)cs1` the value was 0.71 °C; for `CO[C@H](C)CN1CC[C@@]2(C)c3ccc(O)cc3C[C@@H]1C2(C)C`, -0.17 °C; for `CN(C(=O)CCOCCOCCOCCOCCNc1cccc2c1C(=O)N(C1CCC(=O)NC1=O)C2=O)[C@H]1CC[C@@]2(C)[C@@H](CC[C@@H]3[C@@H]2CC[C@]2(C)[C@@H](c4ccc5ccncc5c4)CC[C@@H]32)C1` (stereo partly specified), -2.19 °C. For `CC[C@H]1[C@@H](O)[C@@H]2[C@H](CC[C@]3(C)[C@@H]([C@H](C)CCC(=O)O)CC[C@@H]23)[C@@]2(C)CC[C@@H](O)C[C@@H]12` the value was -3.05 °C; for `Cc1nnc2n1-c1sc3c(c1C(c1ccccc1Cl)=NC2)C[C@H](C(=O)N1CCOCC1)C3`, -0.46 °C; for `CO[C@@H](C)CN1CC[C@]2(C)c3cc(O)ccc3C[C@H]1C2(C)C`, -1.9 °C.

For the compound `CCC(=O)O[C@@H](OP(=O)(CCCCc1ccccc1)CC(=O)N1C[C@H](C2CCCCC2)C[C@H]1C(=O)O)C(C)C` (stereo partly specified), the ΔTm was -0.8 °C.

As to `CN1CCN(C(=O)Cc2ccc(N/C(=C3\C(=O)Nc4cc(Cl)ccc43)c3ccccc3)cc2)CC1`, the ΔTm is -3.18 °C.

Consider `Clc1ccccc1C(c1ccccc1)(c1ccccc1)n1cccn1`, for which the ΔTm is -0.07 °C. Then `C[C@H](CCC(=O)O)[C@H]1CC[C@H]2[C@@H]3[C@@H](O)C[C@@H]4C[C@H](O)CC[C@]4(C)[C@H]3CC[C@]12C`, with -2.97 °C; and `C=CC(=O)Nc1cc(-c2nn(C3CCC(N4CCN(C(C)=O)CC4)CC3)c3ncnc(N)c23)ccc1Oc1ccccc1` (stereo unspecified), with -0.22 °C. For the compound `C=CC(=O)N1CCC[C@@H](n2nc(-c3ccc(Oc4ccccc4)cc3)c3c(N)ncnc32)C1`, the ΔTm is -4.44 °C. Then `CNC(=O)c1cc(C(=O)NC2CC2)cn(Cc2ccccc2)c1=O`, with -1.08 °C; and `C[C@@H](CN1CC[C@@]2(C)c3cccc(O)c3C[C@@H]1C2(C)C)OCc1ccccc1`, with -0.17 °C. Then `C[C@]12CC[C@@H]3c4ccc(C(N)=O)cc4CC[C@H]3[C@@H]1CC=C2c1cncc(F)c1`, with 0 °C; and `Cc1cc(Cl)ccc1S(=O)(=O)NC[C@H]1C2CCC(CC2)[C@@H]1/C=C\CCCC(=O)O`, with -1.69 °C; and `C=CC(=O)Nc1ccc2[nH]c(=O)n(C3CCN(Cc4ccc(-c5ccc6c(c5)NC(=O)CO6)cc4)CC3)c2c1`, with 0.27 °C. For `Cc1nnc2n1-c1sc3c(c1C(c1ccccc1Cl)=NC2)CC(C(=O)N1CCOCC1)C3` (stereo unspecified) the value was 0.62 °C; for `COc1ccc(-n2nc(C(F)(F)F)cc2-c2ccc(Cl)cc2)cc1`, -1.21 °C; for `O=C(NCCN1CCC2(CC1)C(=O)NCN2c1cccc(F)c1)c1ccc2ccccc2c1`, -0.54 °C. For the compound `N[C@H](C(=O)O)[C@@H]1CC(Cl)=NO1`, the ΔTm was -0.13 °C.

What is called ΔTm is the shift of the melting midpoint relative to a reference.
